The campaign covered roughly 360,000 compounds. About 520 (0.14%) were called active. A call without a number means that no potency is given here. Inconclusive results (about 3%) are left out. This is one part of a sample in which actives are shown more often than they occur. The call rests on the fitted dose curve; in most records, active means well fitted inhibition curve with a large enough effect; inconclusive means small, poorly fitted or top-dose-only effect; inactive means no such curve, though single readings can be large or run the other way.

This passage reports Potency results from PubChem BioAssay AID720709 (National Center for Advancing Translational Sciences (NCATS), 2013).
Potency means the concentration at half of the fitted maximal effect.

Sequence of Rap guanine nucleotide exchange factor 3 (Homo sapiens) (O95398 whole entry, looked up): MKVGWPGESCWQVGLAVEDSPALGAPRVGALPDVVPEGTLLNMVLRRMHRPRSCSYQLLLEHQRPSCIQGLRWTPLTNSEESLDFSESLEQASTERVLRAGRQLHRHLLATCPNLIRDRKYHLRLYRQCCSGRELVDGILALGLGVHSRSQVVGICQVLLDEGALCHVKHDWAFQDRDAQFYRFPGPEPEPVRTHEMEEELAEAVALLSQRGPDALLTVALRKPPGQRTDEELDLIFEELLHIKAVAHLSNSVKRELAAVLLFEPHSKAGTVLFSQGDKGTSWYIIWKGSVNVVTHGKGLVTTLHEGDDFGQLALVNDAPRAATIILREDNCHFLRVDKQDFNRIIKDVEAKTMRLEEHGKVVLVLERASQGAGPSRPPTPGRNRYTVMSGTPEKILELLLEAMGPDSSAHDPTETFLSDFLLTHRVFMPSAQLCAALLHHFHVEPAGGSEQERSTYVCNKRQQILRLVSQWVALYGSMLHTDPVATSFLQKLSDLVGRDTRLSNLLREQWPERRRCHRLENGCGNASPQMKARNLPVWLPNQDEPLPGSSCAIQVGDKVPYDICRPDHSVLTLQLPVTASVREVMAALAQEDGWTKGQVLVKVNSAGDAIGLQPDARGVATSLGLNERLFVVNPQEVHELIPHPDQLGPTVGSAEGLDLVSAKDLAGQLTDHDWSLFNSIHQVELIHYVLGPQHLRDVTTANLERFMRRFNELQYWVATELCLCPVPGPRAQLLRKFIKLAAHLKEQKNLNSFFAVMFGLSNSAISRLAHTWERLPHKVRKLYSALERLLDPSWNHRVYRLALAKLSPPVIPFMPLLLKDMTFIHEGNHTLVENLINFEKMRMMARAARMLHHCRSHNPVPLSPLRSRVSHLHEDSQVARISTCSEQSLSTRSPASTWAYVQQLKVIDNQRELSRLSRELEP

The assay concerns the target Rap guanine nucleotide exchange factor 3 (Homo sapiens) (UniProt O95398). In words: qHTS for Antagonist of cAMP-regulated guanine nucleotide exchange factor 3 (EPAC1): primary screen. Further: nearly all actives have a fitted effect of over 50% in size. The note with it: EPAC1 GEF assay, Rap1b-BODIPY-GDP exchange fluorescence; series mostly up to 115 µM. The source says:
In multi-cellular eukaryotic organisms, the effects of cAMP are transduced by two ubiquitously-expressed intracellular cAMP receptors, the classic protein kinase A/cAMP-dependent protein kinase (PKA/cAPK) and the more recently discovered exchange protein directly activated by cAMP/cAMP-regulated guanine nucleotide exchange factor (EPAC/cAMP-GEF). Both PKA and EPAC are ubiquitously expressed in all tissues, and an increase in intracellular cAMP levels will lead to the activation of both PKA and EPAC. Therefore, careful dissections of the individual role and relative contribution of EPAC and PKA within the overall cAMP signaling in various model systems are critical for further elucidating the mechanism of cAMP signaling. To date no EPAC-specific antagonists and agonist, as well as isoform-specific agonists have been reported, and developing EPAC-specific pharmacological probes to determine the physiological functions that EPAC play in the overall cAMP-mediated signaling remains a major challenge within the research field. Furthermore, identified regulators of EPAC may lead to new mechanism-based therapeutic strategies specifically targeting the EPAC / cAMP-signaling components as EPAC has been implicated to play important roles in major human pathological conditions such as diabetes, heart disease, and cancer. This qHTS will be used to screen the Molecular Libraries Small Molecule Repository (MLSMR) as a concentration-titration series using the NCGC unique quantitative screening (qHTS) platform to find inhibitors for EPAC1. In addition, this assay will also be used as a counterscreen for the EPAC2 qHTS. This fluorescent based assay is developed and validated for EPAC1 that measures exchange using EPAC effector Rap1 complex with BODIPY-GDP, a GDP analog with a tethered fluorophores. Inhibitors are identified by monitoring the change in fluorescence signal as the exchanged free BODIPY-GDP has a reduced fluorescence compared to Rap1-bound BODIPY-GDP. Decrease in signal (inhibition) is the desired outcome for the EPAC1 antagonist while no activity in this assay is desired for the EPAC2 antagonist counterscreen. de Rooij, J., Zwartkruis, F. J., Verheijen, M. H., Cool, R. H., Nijman, S. M., Wittinghofer, A., and Bos, J.L. (1998) Nature 396, 474-477 [2] Kawasaki, H., Springett, G. M., Mochizuki, N., Toki, S., Nakaya, M., Matsuda, M., Housman, D. E., and Graybiel, A. M. (1998) Science 282, 2275-2279 NIH Chemical Genomics Center [NCGC] NIH Molecular Libraries Probe Centers Network [MLPCN] MLPCN Grant: NS066510 Assay Submitter (PI): Xiaodong Cheng, The University of Texas, Medical Branch
Briefly, three uL of reagents (100 nM EPAC1, 250 nM RAP1B-BODIPY-GDP, 50 uM GDP) were dispensed into a 1536-well Greiner black solid-bottom medium binding assay plate. Controls and test compounds (23 nL) were transferred to the plate via a Kalypsys pin tool equipped with a 1536-pin array. The plates were centrifuged at 1,000 rpm for 15 seconds followed by 5 minute incubation at room temperature. The assay plates were read at 5 minute intervals for 30 minutes in the ViewLux plate reader using 480nm excitation and 540nm emission filters. The results were normalized to the […] positive control ATA and DMSO.
With `CC1=C(C(=O)N(C(C)C)C(C)C)CC(CC(=O)NCCCCc2ccccc2)C(=O)N1CCC1=CCCCC1` (configuration not stated), the Potency entry was “inactive”.
As to `CC(=O)N1Cc2cc(C(=O)NCc3cccc(F)c3)nc(-c3cccc(C4=CCCCC4)c3)c2[C@H]1CCO`, the Potency entry is “inactive”.
With `C=C1C(=O)[C@]23C[C@H]1CCC2[C@@]1(C)C(C[C@@H]3O)[C@](C)(C(=O)O)CC[C@@H]1O` (some centres not stated), the Potency result was “inactive”.
Take `CCOc1ccc(Br)cc1S(=O)(=O)Nc1ccc(S(=O)(=O)Nc2cc(C)on2)cc1`: the Potency is 39.8 µM (active).
On to `C#CCOCCOCCOCCNc1nc(N2CCN(C(=O)[C@H](CO)n3cc([C@@H](N)C(C)C)nn3)CC2)nc(N2CCN(C(=O)[C@H](CCC(=O)O)n3cc([C@@H](N)[C@H](C)CC)nn3)CC2)n1`, for which the Potency entry was “inactive”.
The entry for `COc1ccc(C(c2nnnn2C2CCCC2)N2CCN(C/C=C/c3ccccc3)CC2)cc1` (configuration not stated) is “inactive”; for `CCOC(=O)[C@]12CCCC=C1N(CCC1=CCCCC1)C(=O)[C@H](CC(=O)N1CCCCC1)C2` it is “inactive”.
In the case of `CCc1c(-c2ccc(F)cc2)ncn1Cc1cccc(-c2ccccc2)c1` it was “inactive”.
The entry for `Fc1cccc(Cc2c(-c3ccc(Cl)cc3)nc3ccc(Cl)cn23)c1` is “inactive”.
`Cc1ccc(S(=O)(=O)N[C@H]2CCC[C@@H]2O)cc1`: the Potency entry is “inactive”.
Take `CCCCCNC(=O)C1C(=O)Nc2ccccc2C(=O)N1C(C)(C)C` (configuration not stated): the Potency entry was “inactive”.
With `C#CCOCCOCCOCCNc1nc(N2CCN(C(=O)C([C@@H](C)O)n3cc([C@@H](N)CCCCN)nn3)CC2)nc(N2CCN(C(=O)[C@H](CCCCN)n3cc(CN)nn3)CC2)n1` (some centres not stated), the Potency entry was “inactive”.
In the case of `CCc1oc(-c2ccc(OC)cc2)c(C(=O)OCCCCCO)c1C(C)OCCO` (configuration not stated) it was “inactive”.
On to `C#CCNC(=O)C[C@@H]1C[C@@]2(C(=O)OCC)CCCC=C2N(Cc2ccco2)C1=O`, for which the Potency result was “inactive”.
In the case of `O=C(NCc1ccccc1)C(c1ccc(F)cc1)N1CCN(C(=O)C2CCCO2)CC1` (configuration not stated) it was “inactive”; in that of `COC(=O)[C@]12CCCCC=C1N(Cc1cccc3ccccc13)C(=O)[C@H](CC(=O)N1CCOCC1)C2`, “inactive”; in that of `CC(C)C[C@@H]1COc2cc(N3CCC[C@@H]3CO)ccc2S(=O)(=O)N1`, “inactive”.
For the compound `CN(Cc1cn(Cc2ccc(C(F)(F)F)cc2)nn1)C1CN(Cc2cn(Cc3ccc(C(F)(F)F)cc3)nn2)S(=O)(=O)C1` (configuration not stated), the Potency entry was “inactive”.
The entry for `CCCCCNC(=O)C(c1ccc(OC)cc1)n1c(=O)c(-c2ccccc2)nc2ccccc21` (configuration not stated) is “inactive”; for `CN(C)C1CN(Cc2cn(Cc3ccccc3)nn2)S(=O)(=O)C1` (configuration not stated) it is “inactive”; for `COCCNC(=O)c1cc2c(Br)ccc(Br)c2nc1N` it is “inactive”.
The entry for `CCCCNC(=O)C[C@@H]1C[C@@]2(C(=O)OCC)CCC=C2N(Cc2ccco2)C1=O` is “inactive”.
In the case of `CCOC(=O)[C@]12CCCC=C1N(Cc1ccc3c(c1)OCO3)C(=O)[C@H](CC(=O)NCc1cccs1)C2` it was “inactive”; in that of `CCOC(=O)[C@]12CCC=C1N(Cc1ccccc1)C(=O)[C@H](CC(=O)N1CCCC1)C2`, “inactive”.
Take `CCOC(=O)[C@]12CCCC=C1N(Cc1ccc3c(c1)OCO3)C(=O)[C@H](CC(=O)N1CCN(C(=O)c3ccco3)CC1)C2`: the Potency result is “inactive”.
The entry for `CCOC(=O)C1C(C)C(C(C)(C)C)N(S(=O)(=O)c2ccc(C)cc2)C1c1ccccc1` (configuration not stated) is “inactive”; for `O=C(Nc1ccc2c(c1)OCCO2)C1c2ccccc2OCC(=O)N1Cc1ccccn1` (configuration not stated) it is “inactive”.
Consider `CCCCCn1nnnc1C1c2ccccc2C(=O)N1Cc1ccco1` (configuration not stated), for which the Potency entry is “inactive”.
Take `CN1OC[C@@H]2CN(S(=O)(=O)c3cccc4ccccc34)[C@H](c3ccc(N4CCCCC4)cc3)C[C@@H]21`: the Potency result is “inactive”.
In the case of `COC(=O)C1=CN(c2c(C)cc(C)cc2C)C(N)=C(C#N)C1c1cccc(F)c1` (configuration not stated) it was “inactive”.
As to `Cc1ccc(S(=O)(=O)N2[C@@H](Cc3ccccc3)CO[C@H]2CC(=O)OCc2ccccc2)cc1`, the Potency entry was “inactive”.
In the case of `CCOc1ccc(CCN2C(=O)C(=O)N([C@@H](Cc3ccc(O)cc3)CN3CCC[C@H]3CN3C(=O)C(=O)NC[C@@H]3CC(C)C)C[C@@H]2Cc2ccccc2)cc1` it was “inactive”; in that of `CC(C)(O)C1=C[N+](=O)CC=C1`, “inactive”; in that of `COc1cccc(/C=N/Nc2ccc(S(=O)(=O)Nc3ccccc3C(=O)O)cc2[N+](=O)[O-])c1O`, 25.1 µM (active).
Turning to `CCNC(=O)c1cc2c(c(-c3cccc(-c4cncnc4)c3)n1)[C@H](CCO)N(C(C)=O)C2`, the Potency result is “inactive”.
The entry for `CC[C@@H]1CC2=C(C(=O)OC(C)(C)O2)[C@@H](CC)O1` is “inactive”; for `CC(C)C[C@@H]1Cc2[nH][nH]c(=O)c2[C@H](CCc2ccccc2)O1` it is “inactive”.
